# According to PubChem BioAssay:
# Calls of active or inactive are those of the source.
# Experiments:
# Albumin (Bos taurus) = Albumin (Bos taurus) (UniProt P02769); assay: bovine serum albumin binders on microarray, profiling panel, artefact control for SMM control protein annotation, biochemical, small-molecule microarray, Alexa647 label, 635/667 nm fluorescence (AID 1118); details: BSA-A647 binding, fluorescence 635 nm, higher = more signal;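 also: score merges 667 nm emission intensity and signal-to-noise per printed compound spot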
# [1] = small-molecule microarray binders of probe aXIP, primary screen, biochemical, NeuroSMM set, 635/667 nm fluorescence (AID 1119); details: higher = more signal, called active from +8 up or from −8 down;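 also: probe is the protein aXip251-270 applied at 1 µg/mL to compound-printed slides; binding of probe to printed compounds measured as 667 nm fluorescence plus signal to noise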
# [2] = small-molecule binders of probe aNOTCH3, primary screen, biochemical, small-molecule microarray, 635/667 nm fluorescence (AID 1120); details: higher = more signal;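 also: probe is a biotin-tagged antibody raised against NOTCH3 rather than NOTCH3 protein; score merges spot fluorescence near 667 nm with spot signal to noise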
# [3] = small-molecule binders of probe aNOTCH2, primary screen, biochemical, small-molecule microarray, 635/667 nm fluorescence (AID 1121); details: higher = more signal;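 also: score merges feature fluorescence read at 667 nm with its signal to noise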
# [4] = target: Carbonic anhydrase 2 (Homo sapiens) (UniProt P00918); assay: CAII small-molecule binders, profiling panel, biochemical, small-molecule microarray, Alexa647-labelled CAII (AID 1122); details: CAII-A647 binding fluorescence, higher = more signal
# [5] = COS7 lysate on small-molecule microarray, probe aHis, 635 nm (AID 1123); details: COS7 cell lysate, fluorescence, higher = more signal;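 also: z-score combines 667nm fluorescence intensity with signal-to-noise per printed compound spot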
# [6] = compound binding in COS7 lysate, probe aLAP1, primary screen, cell lysate, small-molecule microarray (AID 1124); details: probe aLAP1, fluorescence, higher = more signal;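 also: lysate comes from COS7 cells expressing LAP1 and is applied at 0.3 µg/mL; score merges spot fluorescence near 667 nm with signal-to-noise over triplicate slides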
# Sam68 (KHDRBS1) = assay: Sam68 small-molecule binders, primary screen, biochemical, small-molecule microarray, 635 nm fluorescence (AID 1125); details: small-molecule microarray binding, higher = more signal;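 also: score merges 667 nm channel intensity with signal to noise over triplicate slides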
# [7] = test system: Chordin-like protein 2 (CHRDL2); assay: CHRDL2 small-molecule binders, primary screen, biochemical, small-molecule microarray, 635 nm fluorescence (AID 1126); details: small-molecule microarray binding, fluorescence 635 nm; higher = more signal;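 also: printed compound slides probed with Chrdl2 protein at 4 µg/mL for 1 h at 4 C; score merges 667 nm emission intensity with signal to noise over three replicate slides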
# [8] = target: Concanavalin-A (Canavalia ensiformis) (UniProt P02866); assay: ConA small-molecule binders, primary screen, artefact control for SMM control protein annotation, biochemical, small-molecule microarray, Alexa647 label, 635 nm (AID 1127); details: ConA-A647 binding fluorescence, higher = more signal;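 also: z combines 667 nm emission intensity with signal-to-noise across three replicate slides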
# [9] = anti-His antibody binders, primary screen, artefact control for SMM control protein annotation, biochemical, small-molecule microarray, 635 nm fluorescence (AID 1128); details: anti-His Alexa647 antibody binding, higher = more signal;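 also: score merges feature fluorescence with signal-to-noise for each printed compound spot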
# [10] = test system: Human papillomavirus type 1a E7 protein (residues 1-88); assay: HPV1a E7 small-molecule binders, primary screen, biochemical, small-molecule microarray, residues 1-88, 635 nm (AID 1129); details: small-molecule microarray binding, fluorescence 635 nm; higher = more signal
# [11] = target: Focal adhesion kinase 1 (Homo sapiens) (UniProt Q05397); assay: small-molecule microarray binders of FAK, primary screen, biochemical, 635/667 nm fluorescence, BSA, DTT (AID 1130); details: PTK2 binding, 635 nm fluorescence, higher = more signal;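 also: composite of spot emission at 667 nm and signal to noise over triplicate slides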
# [12] = test system: Fibrinogen (Alexa647-labelled); assay: fibrinogen binders on compound microarrays, profiling panel, artefact control for SMM control-protein annotation, biochemical, small-molecule microarray, 635/667 nm fluorescence (AID 1131); details: fibrinogen-A647 binding fluorescence, higher = more signal;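 also: z-score merges 667 nm fluorescence with per-spot signal-to-noise over triplicate slides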
# [13] = target: Follistatin (Homo sapiens) (UniProt P19883); assay: follistatin binders on small-molecule microarrays, primary screen, biochemical, small-molecule microarray, 635/667 nm fluorescence (AID 1132); details: FST binding, 635 nm fluorescence, higher = more signal
# [14] = target: Fibroblast growth factor 2 (Homo sapiens) (UniProt P09038); assay: FGF2 binders on small-molecule microarrays, primary screen, biochemical, small-molecule microarray, 635/667 nm fluorescence (AID 1133); details: small-molecule microarray binding, FGF2, fluorescence 635/667; higher = more signal
# [15] = mitochondrial membrane potential change in A549 cells, profiling panel, cell-based, JC-1 fluorescence, basal, 24 h, 100 nL (AID 1138); details: higher = more signal;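 also: A549 lung adenocarcinoma cells under basal conditions with no added stimulus; test concentration not given here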
# Lefty1 = Lefty1 binders on small-molecule microarrays, primary screen, biochemical, small-molecule microarray, 635/667 nm fluorescence (AID 1139); details: small-molecule microarray binding, fluorescence 635/667; higher = more signal
# [16] = test system: wheat germ agglutinin (Triticum aestivum), Alexa647-labelled; assay: wheat germ agglutinin binders on compound microarrays, profiling panel, artefact control for SMM control-protein annotation, biochemical, small-molecule microarray, 635/667 nm fluorescence (AID 1140); details: WGA-A647 binding, 635 nm fluorescence, higher = more signal;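 also: score merges 667 nm feature emission with signal to noise over triplicate slides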
# [17] = target: Luciferin 4-monooxygenase (Photinus pyralis) (UniProt P08659); assay: firefly luciferase enzyme inhibitors, primary screen, biochemical, luminescence, purified enzyme, 2006 set (AID 1141); details: SteadyGlo luminescence, 30 min, higher = more signal, called active from +8 up or from −8 down;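 also: cell-free assay with purified firefly luciferase at 100 ng per well in PBS; test concentration not given here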
# Luciferin 4-monooxygenase (Photinus pyralis), sequence (P08659 whole entry, looked up): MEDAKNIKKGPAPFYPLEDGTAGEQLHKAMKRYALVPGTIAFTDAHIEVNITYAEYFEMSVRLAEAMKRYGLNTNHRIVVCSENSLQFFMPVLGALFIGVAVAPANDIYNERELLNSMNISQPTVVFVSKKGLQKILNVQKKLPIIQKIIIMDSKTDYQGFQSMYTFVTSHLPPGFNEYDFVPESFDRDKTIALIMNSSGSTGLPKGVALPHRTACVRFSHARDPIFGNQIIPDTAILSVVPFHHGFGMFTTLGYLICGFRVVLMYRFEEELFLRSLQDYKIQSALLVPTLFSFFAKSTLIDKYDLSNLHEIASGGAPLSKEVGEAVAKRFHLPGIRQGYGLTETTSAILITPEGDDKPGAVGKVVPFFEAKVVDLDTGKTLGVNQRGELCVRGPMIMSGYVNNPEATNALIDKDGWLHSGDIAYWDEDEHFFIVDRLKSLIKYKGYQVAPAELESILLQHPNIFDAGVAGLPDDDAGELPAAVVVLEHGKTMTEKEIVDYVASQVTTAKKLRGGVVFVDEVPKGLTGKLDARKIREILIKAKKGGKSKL
# Fibroblast growth factor 2 (Homo sapiens), sequence (P09038 whole entry, looked up): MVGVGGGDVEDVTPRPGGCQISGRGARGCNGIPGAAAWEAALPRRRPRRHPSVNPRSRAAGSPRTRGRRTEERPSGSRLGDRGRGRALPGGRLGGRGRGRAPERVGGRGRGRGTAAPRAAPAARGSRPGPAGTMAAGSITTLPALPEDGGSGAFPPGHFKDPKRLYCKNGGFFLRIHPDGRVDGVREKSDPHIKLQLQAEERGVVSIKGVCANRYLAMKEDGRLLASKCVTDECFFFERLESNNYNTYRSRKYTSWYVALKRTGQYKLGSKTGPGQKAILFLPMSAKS
# Follistatin (Homo sapiens), sequence (P19883 whole entry, looked up): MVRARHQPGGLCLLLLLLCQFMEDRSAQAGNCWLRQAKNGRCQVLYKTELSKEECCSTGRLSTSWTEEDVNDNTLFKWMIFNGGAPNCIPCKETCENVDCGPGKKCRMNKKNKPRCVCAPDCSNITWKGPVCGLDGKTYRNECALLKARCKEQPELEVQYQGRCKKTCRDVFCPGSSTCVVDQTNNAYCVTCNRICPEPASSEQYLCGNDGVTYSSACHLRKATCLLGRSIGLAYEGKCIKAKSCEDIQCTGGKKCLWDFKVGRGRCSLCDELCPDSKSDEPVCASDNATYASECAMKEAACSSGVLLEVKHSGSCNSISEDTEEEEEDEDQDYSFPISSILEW
# Albumin (Bos taurus), sequence (P02769 whole entry, looked up): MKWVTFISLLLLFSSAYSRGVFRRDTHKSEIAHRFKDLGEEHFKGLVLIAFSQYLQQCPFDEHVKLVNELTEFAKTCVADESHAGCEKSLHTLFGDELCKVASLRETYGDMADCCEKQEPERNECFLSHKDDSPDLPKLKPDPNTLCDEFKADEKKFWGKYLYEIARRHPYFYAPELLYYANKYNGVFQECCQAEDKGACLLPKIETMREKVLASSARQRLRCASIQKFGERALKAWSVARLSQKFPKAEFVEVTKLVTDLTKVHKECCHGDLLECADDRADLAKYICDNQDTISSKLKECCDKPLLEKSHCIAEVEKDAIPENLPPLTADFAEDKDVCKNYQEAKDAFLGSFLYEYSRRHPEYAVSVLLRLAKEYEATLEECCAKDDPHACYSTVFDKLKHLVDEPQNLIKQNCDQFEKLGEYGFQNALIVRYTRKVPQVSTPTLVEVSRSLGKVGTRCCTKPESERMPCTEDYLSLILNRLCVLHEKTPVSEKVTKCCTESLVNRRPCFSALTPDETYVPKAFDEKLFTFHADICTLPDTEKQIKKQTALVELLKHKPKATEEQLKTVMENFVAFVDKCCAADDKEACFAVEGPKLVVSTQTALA
# Concanavalin-A (Canavalia ensiformis), sequence (P02866 whole entry, looked up): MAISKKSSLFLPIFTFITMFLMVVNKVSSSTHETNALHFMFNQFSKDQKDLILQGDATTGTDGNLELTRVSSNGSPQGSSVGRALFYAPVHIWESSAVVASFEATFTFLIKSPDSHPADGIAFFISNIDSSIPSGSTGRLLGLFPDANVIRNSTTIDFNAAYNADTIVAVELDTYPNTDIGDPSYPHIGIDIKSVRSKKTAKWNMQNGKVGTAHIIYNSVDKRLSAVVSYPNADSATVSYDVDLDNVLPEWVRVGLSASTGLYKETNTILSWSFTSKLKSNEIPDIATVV
# Focal adhesion kinase 1 (Homo sapiens), sequence (Q05397 whole entry, looked up): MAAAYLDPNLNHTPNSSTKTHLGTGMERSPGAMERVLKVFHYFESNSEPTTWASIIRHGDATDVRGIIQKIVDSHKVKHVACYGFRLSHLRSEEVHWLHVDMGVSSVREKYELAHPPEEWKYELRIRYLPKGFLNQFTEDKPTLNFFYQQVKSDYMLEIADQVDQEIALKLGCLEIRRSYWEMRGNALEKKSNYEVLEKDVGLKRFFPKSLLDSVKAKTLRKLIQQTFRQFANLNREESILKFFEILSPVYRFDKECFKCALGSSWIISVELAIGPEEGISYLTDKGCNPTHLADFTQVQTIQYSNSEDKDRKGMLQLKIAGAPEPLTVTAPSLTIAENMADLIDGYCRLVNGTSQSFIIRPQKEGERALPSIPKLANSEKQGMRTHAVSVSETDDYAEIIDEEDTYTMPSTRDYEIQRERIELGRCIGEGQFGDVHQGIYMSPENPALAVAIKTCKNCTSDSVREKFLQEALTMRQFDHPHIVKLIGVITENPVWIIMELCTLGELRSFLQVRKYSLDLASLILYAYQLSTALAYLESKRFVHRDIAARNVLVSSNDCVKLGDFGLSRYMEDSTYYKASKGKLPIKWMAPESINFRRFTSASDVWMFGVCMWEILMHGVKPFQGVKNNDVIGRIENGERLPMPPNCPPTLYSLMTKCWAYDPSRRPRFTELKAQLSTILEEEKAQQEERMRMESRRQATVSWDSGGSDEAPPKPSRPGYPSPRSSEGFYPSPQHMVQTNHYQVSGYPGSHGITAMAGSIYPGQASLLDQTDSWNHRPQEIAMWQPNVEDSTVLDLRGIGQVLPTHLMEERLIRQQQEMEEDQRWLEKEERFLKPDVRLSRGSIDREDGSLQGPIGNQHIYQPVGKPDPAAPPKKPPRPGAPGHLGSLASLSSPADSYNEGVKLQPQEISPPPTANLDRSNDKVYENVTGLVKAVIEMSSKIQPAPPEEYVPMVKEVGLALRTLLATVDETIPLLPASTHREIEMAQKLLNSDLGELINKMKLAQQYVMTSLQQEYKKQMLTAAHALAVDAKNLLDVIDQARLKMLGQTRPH
Compound,composite z-score (Albumin (Bos taurus)),composite Z-score [1],composite z-score [2],composite z-score [3],composite z-score [4],composite z-score [5],composite z-score [6],composite z-score (Sam68 (KHDRBS1)),composite z-score [7],composite z-score [8],composite z-score [9],composite z-score [10],composite z-score [11],composite z-score [12],composite z-score [13],composite z-score [14],z-score [15],composite z-score (Lefty1),composite z-score [16],z-score [17]
O=C(NN=C1C[C@@H](O)[C@@H](O)[C@@H]2[C@@H]3C(=O)N(C4CCCCC4)C(=O)[C@@H]3CC[C@@H]12)OCc1ccccc1,0.566,-0.243 (inactive),-0.0873,-0.258,-0.129,-0.107,1.74,-0.881,0.425,0.457,0.0161,0.139,0.0639,0.294,0.0434,0.243,0.163,-0.0104,-0.132,-0.427 (inactive)
CC(CCN1CCc2nc(-c3ccccc3)c(-c3ccccc3)cc2C1)=NOC[C@@H](O)[C@H]1O[C@@H]2OC(C)(C)O[C@@H]2[C@H]1O,0.535,0.42 (inactive),-0.051,-0.0291,0.0181,1,0.608,1.13,0.507,0.696,0.107,0.94,0.182,0.925,0.521,0.409,2.07,1.07,0.393,-0.116 (inactive)
CC(C)CON=C1C[C@@H](O)[C@@H](O)[C@@H]2[C@@H]3C(=O)N(Cc4ccc5c(c4)OCO5)C(=O)[C@@H]3CC[C@H]12,0.768,-0.275 (inactive),-0.0288,-0.115,0.625,0.676,-0.358,1.34,0.0987,0.957,0.193,0.689,0.0874,0.237,0.707,0.914,-0.72,0.831,-0.0178,1.26 (inactive)
CCO[C@H](c1cc(OC)cc([N+](=O)[O-])c1OC)[C@H](C)C=CCC(=O)OC,-0.424,0.277 (inactive),-0.0682,-0.122,-0.324,-0.925,0.251,0.143,0.516,-0.221,0.051,-0.467,-0.361,-0.364,0.66,0.479,0.347,0.747,0.0356,-0.734 (inactive)
CCc1cc2c(nc1CC)CCN(CCC(C)=NOC[C@H]1O[C@H](c3ccccc3)C=C[C@@H]1Oc1ccc(OC)cc1)C2,0.184,-0.0263 (inactive),-0.0311,-0.155,0.787,0.552,0.056,0.292,-0.0913,0.208,0.287,-0.121,-0.0388,0.0851,0.209,-0.155,1.51,0.568,-0.0263,0.698 (inactive)
C#CCCCON=C1C[C@@H](O)[C@@H](O)[C@@H]2[C@@H]3C(=O)N(C(C)(C)C)C(=O)[C@@H]3CC[C@@H]12,0.0601,-0.0448 (inactive),0.0137,-0.123,-0.219,0.496,0.485,-0.161,0.888,-0.616,-0.331,-0.175,0.324,0.139,-1.54,-0.92,-0.289,-1.28,0.171,0.648 (inactive)
O=C1[C@H]2[C@H]3[C@H](O)[C@H](O)CC(=NO[C@@H]4O[C@H](CO)[C@@H](O)[C@H](O)[C@H]4O)[C@H]3CC[C@H]2C(=O)N1c1cccc(Oc2ccccc2)c1,-0.0534,0.189 (inactive),-0.118,-0.133,-0.0707,0.305,0.105,0.88,0.48,0.264,1.25,0.394,0.199,0.574,0.423,0.445,-0.873,0.802,0.13,1.14 (inactive)
C[C@@H](c1ccccc1)N1C(=O)[C@H]2[C@H]3[C@H](O)[C@H](O)CC(=NOCc4ccccc4)[C@H]3CC[C@H]2C1=O,0.437,-0.325 (inactive),-0.0288,-0.147,0.388,0.797,0.771,1.17,0.365,0.951,1.2,1.17,0.0785,0.823,0.287,0.181,1.06,0.295,0.0559,0.0057 (inactive)
Cc1ccc(S(=O)(=O)n2c3ccccc3c3nnc(C(=O)c4ccccc4)nc32)cc1,-0.563,0.0578 (inactive),0.12,0.012,-0.141,-0.111,0.246,-0.472,0.261,0.0083,-0.252,-0.0414,-0.0158,-1.08,0.583,0.978,-1.99,0.0671,-0.218,-4.76 (inactive)
